Assays:
Assay in all cases: log2 ratio of Biotin-Ahx-Ub-VS probe labelling (fragment/DMSO); higher = less target engagement (more negative = stronger competition), active = hit call of the paper (q ≤ 0.05, log2 ratio ≤ -1)
Conditions in all cases: compound concentration: 200 uM; treatment time: 3 h
USP19 = target: T1, USP19 (UniProt O94966)
T1 sequence (whole entry): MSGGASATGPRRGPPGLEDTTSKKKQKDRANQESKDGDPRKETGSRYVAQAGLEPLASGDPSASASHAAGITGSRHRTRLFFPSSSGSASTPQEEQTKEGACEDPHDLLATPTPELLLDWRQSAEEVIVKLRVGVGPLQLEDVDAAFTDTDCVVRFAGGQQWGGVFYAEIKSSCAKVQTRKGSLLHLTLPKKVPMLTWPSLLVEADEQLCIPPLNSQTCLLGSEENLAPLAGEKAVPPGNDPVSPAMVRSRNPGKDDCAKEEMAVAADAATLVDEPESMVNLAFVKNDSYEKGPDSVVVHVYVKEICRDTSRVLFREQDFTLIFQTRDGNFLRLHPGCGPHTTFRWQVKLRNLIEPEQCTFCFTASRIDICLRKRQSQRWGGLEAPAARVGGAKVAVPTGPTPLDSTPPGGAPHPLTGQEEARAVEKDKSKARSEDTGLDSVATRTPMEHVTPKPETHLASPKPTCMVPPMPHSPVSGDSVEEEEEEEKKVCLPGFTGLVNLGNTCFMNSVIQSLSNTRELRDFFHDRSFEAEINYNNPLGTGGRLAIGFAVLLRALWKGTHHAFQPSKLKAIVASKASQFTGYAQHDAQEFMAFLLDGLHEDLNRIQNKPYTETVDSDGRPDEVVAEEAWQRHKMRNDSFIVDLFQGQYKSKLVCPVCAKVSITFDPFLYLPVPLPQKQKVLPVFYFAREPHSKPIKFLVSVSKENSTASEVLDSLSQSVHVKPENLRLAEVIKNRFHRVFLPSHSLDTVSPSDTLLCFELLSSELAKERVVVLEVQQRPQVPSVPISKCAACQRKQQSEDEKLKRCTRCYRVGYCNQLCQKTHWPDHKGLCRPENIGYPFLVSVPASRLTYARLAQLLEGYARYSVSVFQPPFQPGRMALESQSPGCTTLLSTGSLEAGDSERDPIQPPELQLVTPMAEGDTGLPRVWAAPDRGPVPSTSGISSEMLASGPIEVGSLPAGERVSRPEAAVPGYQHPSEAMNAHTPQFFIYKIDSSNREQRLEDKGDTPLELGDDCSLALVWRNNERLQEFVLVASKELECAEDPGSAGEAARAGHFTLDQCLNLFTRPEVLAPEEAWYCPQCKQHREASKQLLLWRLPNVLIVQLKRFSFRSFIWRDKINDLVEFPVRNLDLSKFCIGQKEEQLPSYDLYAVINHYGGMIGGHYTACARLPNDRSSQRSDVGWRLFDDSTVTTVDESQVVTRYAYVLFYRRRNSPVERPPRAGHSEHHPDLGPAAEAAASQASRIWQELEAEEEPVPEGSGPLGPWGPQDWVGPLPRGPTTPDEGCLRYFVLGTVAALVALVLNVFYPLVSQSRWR
In short: (§1)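 The table lists average log2 ratios of fragment over vehicle, from an unpaired t-test on global-median-normalised Spectronaut label-free quantities. Proteins with ≥2 unique peptides were used. Samples were HEK293T lysate (495 µg) treated in triplicate with fragment at 200 µM or vehicle for 3 h, then with Biotin-Ahx-Ub-VS (0.5 µM final) for 1 h, with labelled DUBs NeutrAvidin-enriched and run by diaPASEF LC-MS/MS.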

USP22 = target: T2, USP22 (UniProt Q9UPT9)
T2 sequence (whole entry): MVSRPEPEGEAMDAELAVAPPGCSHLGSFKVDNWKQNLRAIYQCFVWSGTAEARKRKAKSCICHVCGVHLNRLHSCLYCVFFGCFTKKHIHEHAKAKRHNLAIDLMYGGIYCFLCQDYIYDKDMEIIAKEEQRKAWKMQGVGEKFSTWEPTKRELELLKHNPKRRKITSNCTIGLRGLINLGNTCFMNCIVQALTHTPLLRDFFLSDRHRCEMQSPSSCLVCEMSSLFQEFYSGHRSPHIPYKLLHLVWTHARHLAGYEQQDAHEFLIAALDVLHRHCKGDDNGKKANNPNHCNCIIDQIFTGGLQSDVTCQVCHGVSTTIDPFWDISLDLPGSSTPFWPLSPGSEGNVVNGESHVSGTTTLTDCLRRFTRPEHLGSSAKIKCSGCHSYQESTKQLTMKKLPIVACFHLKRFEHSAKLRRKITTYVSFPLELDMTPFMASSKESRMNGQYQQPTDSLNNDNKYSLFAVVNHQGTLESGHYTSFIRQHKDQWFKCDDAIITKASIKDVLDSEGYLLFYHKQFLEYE
In short: as §1

USP24 = USP24 (UniProt Q9UPU5)
In short: as §1

USP25 = target: T3, USP25 (UniProt Q9UHP3)
T3 sequence (whole entry): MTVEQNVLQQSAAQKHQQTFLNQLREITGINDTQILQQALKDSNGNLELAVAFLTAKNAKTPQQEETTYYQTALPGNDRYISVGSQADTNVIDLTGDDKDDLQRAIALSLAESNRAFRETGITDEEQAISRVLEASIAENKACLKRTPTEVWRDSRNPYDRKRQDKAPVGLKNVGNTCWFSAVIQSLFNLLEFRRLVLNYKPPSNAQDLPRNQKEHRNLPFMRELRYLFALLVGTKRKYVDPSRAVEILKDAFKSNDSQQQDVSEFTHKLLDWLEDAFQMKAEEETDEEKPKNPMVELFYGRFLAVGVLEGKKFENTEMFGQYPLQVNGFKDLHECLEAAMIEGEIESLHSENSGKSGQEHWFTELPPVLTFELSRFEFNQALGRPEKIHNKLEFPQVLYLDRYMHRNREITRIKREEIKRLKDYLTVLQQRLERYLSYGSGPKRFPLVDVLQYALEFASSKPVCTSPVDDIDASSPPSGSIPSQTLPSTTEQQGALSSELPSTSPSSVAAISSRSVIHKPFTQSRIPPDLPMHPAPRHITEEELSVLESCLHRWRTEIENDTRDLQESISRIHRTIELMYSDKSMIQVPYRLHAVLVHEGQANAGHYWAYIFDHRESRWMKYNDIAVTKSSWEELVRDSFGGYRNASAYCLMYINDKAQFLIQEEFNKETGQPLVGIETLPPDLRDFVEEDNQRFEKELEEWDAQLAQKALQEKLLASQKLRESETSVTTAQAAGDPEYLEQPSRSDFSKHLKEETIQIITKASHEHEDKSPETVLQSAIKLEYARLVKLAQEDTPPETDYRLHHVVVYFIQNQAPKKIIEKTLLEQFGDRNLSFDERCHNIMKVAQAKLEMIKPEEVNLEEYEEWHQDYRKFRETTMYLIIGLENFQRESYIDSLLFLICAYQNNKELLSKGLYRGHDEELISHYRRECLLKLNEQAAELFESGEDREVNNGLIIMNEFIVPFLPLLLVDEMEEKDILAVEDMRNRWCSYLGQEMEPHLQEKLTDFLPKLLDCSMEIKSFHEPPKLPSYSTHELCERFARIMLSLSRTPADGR
In short: as §1

USP28 = target: T4, USP28 (UniProt Q96RU2)
T4 sequence (whole entry): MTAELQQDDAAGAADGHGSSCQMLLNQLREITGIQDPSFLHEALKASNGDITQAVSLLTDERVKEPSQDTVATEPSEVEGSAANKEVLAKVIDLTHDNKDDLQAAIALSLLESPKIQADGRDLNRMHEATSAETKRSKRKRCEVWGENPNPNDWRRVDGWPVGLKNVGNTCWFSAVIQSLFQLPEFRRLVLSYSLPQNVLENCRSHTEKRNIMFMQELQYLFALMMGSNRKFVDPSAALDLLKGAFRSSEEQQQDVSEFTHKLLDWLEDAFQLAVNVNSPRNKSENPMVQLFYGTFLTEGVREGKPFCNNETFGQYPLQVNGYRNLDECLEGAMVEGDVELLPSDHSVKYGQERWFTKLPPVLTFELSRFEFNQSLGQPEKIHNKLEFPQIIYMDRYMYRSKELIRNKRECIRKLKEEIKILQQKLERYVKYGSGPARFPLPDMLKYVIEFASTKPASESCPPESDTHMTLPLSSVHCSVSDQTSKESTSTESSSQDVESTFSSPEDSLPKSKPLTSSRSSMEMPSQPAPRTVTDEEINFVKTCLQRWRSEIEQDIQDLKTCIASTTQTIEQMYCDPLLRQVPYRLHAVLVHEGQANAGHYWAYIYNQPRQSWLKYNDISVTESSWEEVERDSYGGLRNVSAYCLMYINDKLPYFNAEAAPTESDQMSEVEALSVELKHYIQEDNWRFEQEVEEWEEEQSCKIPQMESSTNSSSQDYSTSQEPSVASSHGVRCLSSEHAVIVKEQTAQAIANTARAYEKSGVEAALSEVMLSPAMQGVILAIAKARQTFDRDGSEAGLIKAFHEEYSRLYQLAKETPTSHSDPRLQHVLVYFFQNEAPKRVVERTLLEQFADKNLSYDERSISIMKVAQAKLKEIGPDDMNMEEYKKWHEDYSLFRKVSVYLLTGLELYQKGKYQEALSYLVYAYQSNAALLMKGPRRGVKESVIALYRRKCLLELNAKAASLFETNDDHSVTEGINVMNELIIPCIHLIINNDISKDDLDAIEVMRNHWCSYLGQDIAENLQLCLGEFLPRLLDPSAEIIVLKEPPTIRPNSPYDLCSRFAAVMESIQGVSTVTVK
In short: as §1

Measured: log2 ratio of Biotin-Ahx-Ub-VS probe labelling

Chain of USP24 (Q9UPU5 whole entry): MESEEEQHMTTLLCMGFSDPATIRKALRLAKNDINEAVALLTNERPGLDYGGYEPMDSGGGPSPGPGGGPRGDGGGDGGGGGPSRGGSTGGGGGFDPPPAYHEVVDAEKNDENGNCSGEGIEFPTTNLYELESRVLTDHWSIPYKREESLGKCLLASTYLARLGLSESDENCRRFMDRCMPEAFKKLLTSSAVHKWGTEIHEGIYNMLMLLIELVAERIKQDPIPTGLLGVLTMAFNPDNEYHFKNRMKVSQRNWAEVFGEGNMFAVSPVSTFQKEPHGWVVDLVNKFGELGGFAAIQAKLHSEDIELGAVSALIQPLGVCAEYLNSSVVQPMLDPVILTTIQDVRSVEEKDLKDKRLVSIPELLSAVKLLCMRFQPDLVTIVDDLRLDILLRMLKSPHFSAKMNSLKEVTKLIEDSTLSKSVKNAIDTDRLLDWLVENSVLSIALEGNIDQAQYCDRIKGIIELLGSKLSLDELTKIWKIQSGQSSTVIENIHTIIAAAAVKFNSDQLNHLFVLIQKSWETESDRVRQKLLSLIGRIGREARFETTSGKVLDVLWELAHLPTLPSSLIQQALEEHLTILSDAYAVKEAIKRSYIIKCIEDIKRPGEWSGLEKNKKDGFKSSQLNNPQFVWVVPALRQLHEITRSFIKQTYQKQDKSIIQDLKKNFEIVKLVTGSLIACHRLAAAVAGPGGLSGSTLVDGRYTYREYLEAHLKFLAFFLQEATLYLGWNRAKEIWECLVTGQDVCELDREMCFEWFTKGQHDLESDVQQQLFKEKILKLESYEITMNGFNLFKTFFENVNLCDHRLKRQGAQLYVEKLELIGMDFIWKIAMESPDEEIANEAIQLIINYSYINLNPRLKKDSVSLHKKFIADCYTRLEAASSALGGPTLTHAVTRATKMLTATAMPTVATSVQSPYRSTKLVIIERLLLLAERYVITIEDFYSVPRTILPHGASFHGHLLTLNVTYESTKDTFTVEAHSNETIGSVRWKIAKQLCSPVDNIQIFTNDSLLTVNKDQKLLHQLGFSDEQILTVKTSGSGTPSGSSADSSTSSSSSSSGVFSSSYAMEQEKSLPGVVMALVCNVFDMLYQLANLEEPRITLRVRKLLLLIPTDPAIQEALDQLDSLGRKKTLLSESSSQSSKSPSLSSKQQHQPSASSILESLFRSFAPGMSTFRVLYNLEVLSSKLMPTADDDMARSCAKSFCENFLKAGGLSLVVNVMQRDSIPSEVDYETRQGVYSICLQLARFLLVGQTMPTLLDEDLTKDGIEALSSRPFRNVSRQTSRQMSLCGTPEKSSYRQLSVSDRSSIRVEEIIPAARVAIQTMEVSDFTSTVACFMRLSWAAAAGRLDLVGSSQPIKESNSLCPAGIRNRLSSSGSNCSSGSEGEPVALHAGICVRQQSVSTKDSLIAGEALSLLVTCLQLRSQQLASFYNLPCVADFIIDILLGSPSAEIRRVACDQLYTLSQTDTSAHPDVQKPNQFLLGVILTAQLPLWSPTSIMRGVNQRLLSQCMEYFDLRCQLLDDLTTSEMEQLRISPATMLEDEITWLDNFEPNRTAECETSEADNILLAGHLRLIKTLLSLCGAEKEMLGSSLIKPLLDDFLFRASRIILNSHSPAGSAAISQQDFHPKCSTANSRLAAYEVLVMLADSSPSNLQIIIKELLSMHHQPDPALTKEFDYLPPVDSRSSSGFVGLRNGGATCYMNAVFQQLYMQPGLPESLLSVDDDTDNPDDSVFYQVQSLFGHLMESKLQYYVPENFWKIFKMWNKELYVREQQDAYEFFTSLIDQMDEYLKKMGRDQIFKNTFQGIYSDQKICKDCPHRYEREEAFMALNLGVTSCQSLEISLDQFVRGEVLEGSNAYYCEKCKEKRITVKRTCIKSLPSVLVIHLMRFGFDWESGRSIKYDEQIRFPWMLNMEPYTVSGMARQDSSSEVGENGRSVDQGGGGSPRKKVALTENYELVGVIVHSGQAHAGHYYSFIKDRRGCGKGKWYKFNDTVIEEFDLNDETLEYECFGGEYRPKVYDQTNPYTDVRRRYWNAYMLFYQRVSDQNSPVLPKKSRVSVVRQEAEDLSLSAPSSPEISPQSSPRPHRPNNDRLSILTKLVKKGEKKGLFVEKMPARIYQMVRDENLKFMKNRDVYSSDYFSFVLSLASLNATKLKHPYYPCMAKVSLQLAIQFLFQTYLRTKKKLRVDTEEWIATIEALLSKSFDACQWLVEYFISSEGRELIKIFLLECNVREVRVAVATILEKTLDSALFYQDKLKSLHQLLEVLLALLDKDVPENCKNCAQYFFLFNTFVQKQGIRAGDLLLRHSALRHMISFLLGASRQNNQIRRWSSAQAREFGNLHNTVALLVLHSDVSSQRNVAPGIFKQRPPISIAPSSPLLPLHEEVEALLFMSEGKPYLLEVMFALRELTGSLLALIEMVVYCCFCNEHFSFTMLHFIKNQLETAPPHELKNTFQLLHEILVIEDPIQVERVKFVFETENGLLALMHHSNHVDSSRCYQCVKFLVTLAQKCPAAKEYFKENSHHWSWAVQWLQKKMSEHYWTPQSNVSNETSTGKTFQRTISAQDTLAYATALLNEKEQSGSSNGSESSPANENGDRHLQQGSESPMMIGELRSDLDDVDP

C[C@H]1CN(C(=O)CCl)CCN1C(=O)c1cnn(C)c1.Cl
inactive: USP19 -0.18 | USP22 -0.177 | USP24 -0.132 | USP25 -0.0187 | USP28 -0.325

Reference: the supplement of paper PMC11732987, “Enantioselective OTUD7B fragment discovery through chemoproteomics screening and high-throughput optimisation” (Communications Chemistry, 2025)
